# Where “and” joins values, the source holds several entries; their conditions need not be identical. Equal values may be shown once. Results filed as inconclusive are left out. Where a call stands in place of a potency, no number is given. A number with no mark means an inactive call. Calls of active or inactive are those of the source. Unless noted, the call rests on the fitted dose curve; in most records, active means well fitted curve in the direction sought with a large enough effect; inconclusive means small, poorly fitted or top-dose-only effect, or another doubt; inactive means no such curve, though single readings can be large; an effect the other way counts as inactive or inconclusive.
# What was measured:
# [1] = molecular target: Cellular tumor antigen p53 (Homo sapiens) (UniProt P04637); assay: Primary qHTS for small molecule compounds that upregulate eGFP-tagged delta133p53alpha (in N-terminal) cells. (AID 2060322); conditions: NCI-H358 eGFP-delta133p53alpha fluorescence, 24 h; activation: hits give high values; further: nearly all actives have a fitted effect of over 75% in size; further: potency means the concentration at half of the fitted maximal effect
# Summary of the method: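 NCI-H358 cells pre-induced 24 h with 10 ng/ml doxycycline to express N-terminal eGFP-delta133p53alpha, then dosed 24 h at 37C without doxycycline; fixed, Hoechst-stained, GFP intensity by laser scanning cytometry, normalized to DMSO (0%) and 57.5 uM 5-azacytidine (100%).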
# [2] = molecular target: Aldehyde dehydrogenase, mitochondrial (Homo sapiens) (UniProt P05091); assay: qHTS for Inhibitors of the Aldehyde Dehydrogenase Family (ALDH2) Confirmatory screens (AID 2061303; active means well fitted inhibition curve with a large enough effect; title and protocol of this record describe different tests; further: nearly all actives have a fitted effect of over 45% in size; further: potency means the concentration at half of the fitted maximal effect); conditions: ALDH inhibition qHTS; series mostly up to 45.4 µM
# [3] = molecular target: Aldehyde dehydrogenase, mitochondrial (Homo sapiens) (UniProt P05091); assay: qHTS for Inhibitors of the Aldehyde Dehydrogenase Family (ALDH2) Primary screen (AID 2061308); conditions: ALDH2 enzyme inhibition qHTS, 1536-well; series mostly up to 56 µM; further: nearly all actives have a fitted effect of over 55% in size; further: potency means the concentration at half of the fitted maximal effect
# [4] = molecular target: Retinal dehydrogenase 2 (Homo sapiens) (UniProt O94788); assay: qHTS for Inhibitors of the Aldehyde Dehydrogenase Family (ALDH1A2) Confirmation screens (AID 2061314); conditions: ALDH1A2 enzyme inhibition qHTS confirmation; series mostly up to 45.9 µM; further: nearly all actives have a fitted effect of over 65% in size; further: potency means the concentration at half of the fitted maximal effect
# [5] = molecular target: Retinaldehyde dehydrogenase 3 (Homo sapiens) (UniProt P47895); assay: qHTS for Inhibitors of the Aldehyde Dehydrogenase Family (ALDH1A3) Primary screen (AID 2061315); conditions: ALDH inhibition qHTS; series mostly up to 56 µM
# [6] = molecular target: Aldehyde dehydrogenase 1A1 (Homo sapiens) (UniProt P00352); assay: qHTS for Inhibitors of the Aldehyde Dehydrogenase Family (ALDH1A1) Confirmatory screens (AID 2061316); conditions: ALDH inhibition qHTS; series mostly up to 47.3 µM; further: nearly all actives have a fitted effect of over 65% in size; further: potency means the concentration at half of the fitted maximal effect
# [7] = molecular target: Retinaldehyde dehydrogenase 3 (Homo sapiens) (UniProt P47895); assay: qHTS for Inhibitors of the Aldehyde Dehydrogenase Family (ALDH1A3) Confirmatory screens (AID 2061311); conditions: ALDH inhibition qHTS; series mostly up to 46 µM; further: nearly all actives have a fitted effect of over 60% in size; further: potency means the concentration at half of the fitted maximal effect
# [8] = BET inhibitor-based combinations targeting novel dependencies in MECOM-rearranged (r) AML: SET-2 cell line (AID 2202231); conditions: SET-2 AML cells viability, CellTiter-Glo luminescence, 48 h; viability: hits give low values, concentration not given here; further: nearly all actives have a fitted effect of over 35% in size
# Summary of the method: (§1)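 Viability of cells (500 per well) is scored by luminescent CellTiter-Glo at 48 hr post-dosing. Eleven-point titrations are normalized to DMSO and empty controls and reduced to AUC values.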
# [9] = BET inhibitor-based combinations targeting novel dependencies in MECOM-rearranged (r) AML: MV-4-11 cell line (AID 2202233); conditions: MV-4-11 AML viability, CellTiter-Glo luminescence, 48 h; series mostly up to 46 µM; further: potency means the concentration at half of the fitted maximal effect; nearly all actives have a fitted effect of over 45% in size
# Summary of the method: (§2)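 Using pin-tool transfer, drugs were added in 11 doses to cells (500/well), incubated 48 hr, and assessed with CellTiter-Glo. Z-AUC is a mean-centring transformation applied separately to each screened line.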
# [10] = BET inhibitor-based combinations targeting novel dependencies in MECOM-rearranged (r) AML: UCSD-AML1 cell line (AID 2202235); conditions: UCSD-AML1 AML cells viability, CellTiter-Glo, 48 h; series mostly up to 46 µM; further: nearly all actives have a fitted effect of over 40% in size
# Summary of the method: as §2
# [11] = BET inhibitor-based combinations targeting novel dependencies in MECOM-rearranged (r) AML: AML-191 cell line (AID 2202236; further: potency means the concentration at half of the fitted maximal effect; nearly all actives have a fitted effect of over 35% in size); conditions: AML-191 viability, CellTiter-Glo luminescence, 48 h; series mostly up to 46 µM
# Summary of the method: as §1
# [12] = molecular target: Retinaldehyde dehydrogenase 3 (Homo sapiens) (UniProt P47895); assay: qHTS for Inhibitors of the Aldehyde Dehydrogenase Family (ALDH1A3) Validation screen (AID 2061312); conditions: ALDH1A3 enzyme inhibition qHTS validation, fluorescence; series mostly up to 84.7 µM; further: nearly all actives have a fitted effect of over 45% in size; further: potency means the concentration at half of the fitted maximal effect
# [13] = qHTS for Inhibitors of the Aldehyde Dehydrogenase Family (ALDH1A2, ALDH1A3, ALDH2, ALDH3A1) (AID 2061307); conditions: ALDH inhibition qHTS; series mostly up to 50.3 µM; further: nearly all actives have a fitted effect of over 50% in size
# [14] = BET inhibitor-based combinations targeting novel dependencies in MECOM-rearranged (r) AML: HNT-34 cell line (AID 2202234); conditions: HNT-34 AML viability, CellTiter-Glo luminescence, 48 h; series mostly up to 46 µM; further: potency means the concentration at half of the fitted maximal effect; nearly all actives have a fitted effect of over 35% in size
# Summary of the method: as §2
# Sequence of Cellular tumor antigen p53 (Homo sapiens) (P04637 whole entry, looked up): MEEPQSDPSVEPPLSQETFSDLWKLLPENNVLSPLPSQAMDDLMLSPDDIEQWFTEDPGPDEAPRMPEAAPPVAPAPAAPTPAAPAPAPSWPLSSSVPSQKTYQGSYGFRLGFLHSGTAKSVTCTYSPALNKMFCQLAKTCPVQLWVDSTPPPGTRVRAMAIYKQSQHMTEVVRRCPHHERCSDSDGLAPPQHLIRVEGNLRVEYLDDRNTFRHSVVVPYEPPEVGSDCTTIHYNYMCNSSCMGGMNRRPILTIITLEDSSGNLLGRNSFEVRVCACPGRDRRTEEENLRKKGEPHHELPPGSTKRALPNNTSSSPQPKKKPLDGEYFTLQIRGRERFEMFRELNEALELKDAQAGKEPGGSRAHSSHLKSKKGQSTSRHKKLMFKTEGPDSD
smiles,measurement,setting,value
C/C=C/C=C/c1cc2c(C=O)c(O)c(CC=C(C)C)cc2o1,Potency,[1],26.9 µM (active)
same,Potency,[2],11.3 µM (active)
same,Potency,[3],28.2 µM (active)
same,Potency,[4],10.1 µM (active)
same,Potency,[5],inactive
same,Potency,[6],11.3 µM (active)
O=C1NC(=O)C(c2cn(-c3ccccc3)nc2-c2ccc(F)cc2)N1 (stereo not drawn),activation,[1],4.33%
same,Potency,[2],inactive
same,Potency,[3],inactive
same,Potency,[7],inactive
same,Potency,[4],inactive
same,Potency,[5],inactive
same,Potency,[6],inactive
COc1cc(C2Oc3c(OC)cc(CCCO[C@@H]4O[C@H](CO)[C@@H](O)[C@H](O)[C@H]4O)cc3C2CO)ccc1O (stereo partly drawn),activation,[1],-6.25%
same,Potency,[2],inactive
same,Potency,[3],inactive
same,Potency,[4],inactive
same,Potency,[5],inactive
same,Potency,[6],inactive
COc1cc([C@H]2c3cc(O)c(OC)cc3C[C@@H](CO[C@@H]3O[C@H](CO)[C@@H](O)[C@H](O)[C@H]3O)[C@@H]2CO)ccc1O,activation,[1],9.82%
same,Potency,[2],inactive
same,Potency,[3],inactive
same,Potency,[4],inactive
Cn1cc(-c2ccc3ncc(Cc4ccc5ncccc5c4)n3n2)cn1,activation,[1],15.2% and 9.55%
same,Potency,[2],inactive
same,Potency,[3],inactive
same,Potency,[5],inactive
same,Potency,[6],inactive
same,viability,[8],105%
same,Potency,[9],18.6 µM (active)
same,Potency,[10],inactive
same,Potency,[11],13.2 µM (active)
C[C@@H]1O[C@@H](O[C@H]2[C@H](O[C@H]3CO[C@@H](O[C@H]4CC[C@@]5(C)C(CC[C@]6(C)C5CC[C@]57OC[C@@]8(CC[C@](C)(CO)CC85)[C@H](O)C[C@]76C)C4(C)C)[C@H](O[C@@H]4O[C@H](CO)[C@@H](O)[C@H](O)[C@H]4O)[C@H]3O)O[C@H](CO)[C@@H](O)[C@@H]2O)[C@H](O)[C@H](O)[C@H]1O (stereo partly drawn),activation,[1],-4.58%
same,"activity change, negative = inhibition",[2],-29.1% [at 10 µM]
same,Potency,[3],inactive
same,"activity, negative = inhibition",[4],-8.29% [at 10 µM]
same,Potency,[5],inactive
same,"activity change, negative = inhibition",[6],-22.4% [at 10 µM]
OC[C@@]1(O)CO[C@@H](OC[C@H]2O[C@@H](Oc3c[nH]c4ccccc34)[C@H](O)[C@@H](O)[C@@H]2O)[C@@H]1O,activation,[1],-5.34%
same,Potency,[2],inactive
same,Potency,[3],inactive
same,Potency,[5],inactive
same,Potency,[6],inactive
CC1(C)O[C@@]2(C)CC[C@@H]1C[C@@H]2OC1OC(CO)C(O)C(O)C1O (stereo partly drawn),activation,[1],-6.11%
same,Potency,[2],inactive
same,Potency,[3],inactive
same,Potency,[4],inactive
same,Potency,[5],inactive
same,Potency,[6],inactive
C=CC(=O)N1CCN(C(=O)CNc2cc(-c3ccccc3Cl)c(Cl)cc2OC)CC1,activation,[1],8.59%
same,Potency,[2],inactive
same,Potency,[3],inactive
same,Potency,[7],inactive
same,Potency,[12],inactive
same,Potency,[5],inactive
same,Potency,[6],inactive
Nc1cccc(CNC(=O)c2ccc(Oc3ccc(OCc4cccc(F)c4)cc3)nc2)c1,activation,[1],-6.68%
same,Potency,[2],inactive
same,Potency,[12],inactive
same,Potency,[4],inactive
same,Potency,[5],inactive
CN1CCN(C(=O)CN[C@@H]2C[C@H]2c2ccc(OCc3ccccc3)cc2)CC1,activation,[1],68.2%
same,Potency,[2],14.1 µM (active)
same,Potency,[7],3.98 µM (active)
same,Potency,[12],1.41 µM (active)
same,Potency,[6],20.1 µM (active)
COc1ccc(NC(=O)c2ccc(-c3ccc(C(N)=O)cc3C)cc2)cc1N1CCN(C)CC1,activation,[1],1.43%
same,Potency,[2],inactive
same,Potency,[3],inactive
same,Potency,[7],inactive
same,Potency,[12],inactive
same,Potency,[5],inactive
same,Potency,[6],inactive
CC1(C)CCC2(C(=O)OC3OC(CO)C(O)C(O)C3O)CCC3(C)C(=CCC4C5(C)CCC(O)C(C)(C(=O)O)C5CCC43C)C2C1O (stereo not drawn),activation,[1],3.57%
same,Potency,[2],inactive
same,Potency,[3],inactive
same,Potency,[7],inactive
same,Potency,[4],inactive
same,Potency,[5],inactive
same,Potency,[6],inactive
OC/C=C/C=C/[C@H]1Cc2cc(O)cc(O)c2O1,activation,[1],0.893%
same,Potency,[2],inactive
same,Potency,[3],inactive
same,Potency,[4],inactive
CC1=CC(=O)C(=C(C)C)CC2C(C)(O)CCC12O (stereo not drawn),activation,[1],-8.93%
same,Potency,[2],inactive
same,Potency,[3],inactive
same,Potency,[4],inactive
same,Potency,[5],inactive
same,Potency,[6],inactive
Cn1cc(Nc2cnccc2C(=O)O)c2cccnc21,activation,[1],4.33%
same,Potency,[2],inactive
same,Potency,[3],inactive
same,Potency,[7],inactive
same,Potency,[4],inactive
same,Potency,[5],inactive
COc1cccc(CNC(=O)Nc2nc(-c3ccncc3)cs2)c1,activation,[1],-8.04%
same,Potency,[13],2.01 µM (active)
same,Potency,[3],inactive
same,Potency,[4],5.65 µM (active)
same,Potency,[5],inactive
O=C(NCCCCCCCCNC(=O)C(Cl)Cl)C(Cl)Cl,activation,[1],-0.333%
same,Potency,[13],8.91 µM (active)
O=C(c1c(F)ccc(NS(=O)(=O)N2CC[C@@H](F)C2)c1F)c1c[nH]c2ncc(-c3cnc(C4CC4)nc3)cc12,activation,[1],17%
same,Potency,[13],22.4 µM (active)
same,Potency,[3],inactive
same,Potency,[4],inactive
same,Potency,[5],inactive
same,Potency,[9],18.6 µM (active)
same,Potency,[14],5.9 µM (active)
O=C(O)c1cc(C(F)(F)F)ccc1N1CC[C@H](OCc2ccccn2)C1,activation,[1],-17%
same,Potency,[13],inactive
same,Potency,[3],inactive
same,Potency,[7],inactive
same,Potency,[5],inactive
same,Potency,[6],inactive
O=C(C1OC1/C=C/c1ccc2c(c1)OCO2)N1CCCCC1 (stereo not drawn),activation,[1],-6.11%
same,Potency,[13],inactive
same,Potency,[3],inactive
same,Potency,[4],inactive
COc1ccc(CCO[C@@H]2O[C@H](CO[C@H]3OC[C@](O)(CO)[C@H]3O)[C@@H](OC(=O)/C=C/c3ccc(O)c(O)c3)[C@H](O[C@@H]3O[C@@H](C)[C@H](O)[C@@H](O)[C@H]3O)[C@H]2O)cc1OC,activation,[1],16%
same,Potency,[13],inactive
same,Potency,[3],inactive
same,Potency,[4],inactive
CC/C=C/C(O)C(O)C1=C(C)C(=O)C2(O1)C(=O)NC(OC)(C(=O)c1ccccc1)C2O (stereo not drawn),activation,[1],15.3%
same,Potency,[13],inactive
same,Potency,[3],inactive
same,Potency,[4],inactive
same,Potency,[5],inactive
COc1cc(C[C@H]2C(=O)OC[C@@H]2Cc2ccc(OC)c(OC)c2)ccc1O,activation,[1],19.6%
same,Potency,[13],0.251 µM (active)
same,Potency,[3],inactive
same,Potency,[5],inactive

# From PubChem BioAssay (NCATS)
